Active and inactive are the calls of the source.
Legend:
Albumin (Bos taurus) = Albumin (Bos taurus) (UniProt P02769); assay: compounds binding labelled BSA control protein – biochemical, small-molecule microarray, Alexa647 label, 635/667 nm fluorescence, artefact control for SMM control protein annotation, profiling panel (AID 1118); settings: BSA-A647 binding, fluorescence 635 nm, higher = more signal;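 also: score merges 667 nm emission intensity and signal-to-noise per printed compound spot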
[1] = probe aXIP binding to arrayed compounds – biochemical, NeuroSMM set, 635/667 nm fluorescence, primary screen (AID 1119); settings: small-molecule microarray, higher = more signal, called active from +8 up or from −8 down;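 also: probe is the protein aXip251-270 applied at 1 µg/mL to compound-printed slides; binding of probe to printed compounds measured as 667 nm fluorescence plus signal to noise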
[2] = probe aNOTCH3 binding on compound microarray – biochemical, small-molecule microarray, 635/667 nm fluorescence, primary screen (AID 1120); settings: higher = more signal;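 also: probe is a biotin-tagged antibody raised against NOTCH3 rather than NOTCH3 protein; score merges spot fluorescence near 667 nm with spot signal to noise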
[3] = probe aNOTCH2 binding on compound microarray – biochemical, small-molecule microarray, 635/667 nm fluorescence, primary screen (AID 1121); settings: higher = more signal;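 also: score merges feature fluorescence read at 667 nm with its signal to noise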
[4] = target: Carbonic anhydrase 2 (Homo sapiens) (UniProt P00918); assay: compounds binding carbonic anhydrase 2 – biochemical, small-molecule microarray, Alexa647-labelled CAII, profiling panel (AID 1122); settings: CAII-A647 binding fluorescence, higher = more signal
[5] = COS7 lysate on small-molecule microarray, probe aHis, 635 nm (AID 1123); settings: COS7 cell lysate, fluorescence, higher = more signal;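 also: z-score combines 667nm fluorescence intensity with signal-to-noise per printed compound spot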
[6] = probe aLAP1 signal on lysate-treated microarray – cell lysate, small-molecule microarray, COS7 lysate, primary screen (AID 1124); settings: probe aLAP1, fluorescence, higher = more signal;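 also: lysate comes from COS7 cells expressing LAP1 and is applied at 0.3 µg/mL; score merges spot fluorescence near 667 nm with signal-to-noise over triplicate slides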
Sam68 (KHDRBS1) = assay: compounds binding KHDRBS1 protein – biochemical, small-molecule microarray, 635 nm fluorescence, primary screen (AID 1125); settings: higher = more signal;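 also: score merges 667 nm channel intensity with signal to noise over triplicate slides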
[7] = tested on: Chordin-like protein 2 (CHRDL2); assay: compounds binding chordin-like 2 – biochemical, small-molecule microarray, 635 nm fluorescence, primary screen (AID 1126); settings: fluorescence 635 nm, higher = more signal;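 also: printed compound slides probed with Chrdl2 protein at 4 µg/mL for 1 h at 4 C; score merges 667 nm emission intensity with signal to noise over three replicate slides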
[8] = target: Concanavalin-A (Canavalia ensiformis) (UniProt P02866); assay: compounds binding concanavalin A lectin – biochemical, small-molecule microarray, Alexa647 label, 635 nm, artefact control for SMM control protein annotation, primary screen (AID 1127); settings: ConA-A647 binding fluorescence, higher = more signal;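 also: z combines 667 nm emission intensity with signal-to-noise across three replicate slides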
[9] = compounds binding Alexa647 anti-His antibody – biochemical, small-molecule microarray, 635 nm fluorescence, artefact control for SMM control protein annotation, primary screen (AID 1128); settings: higher = more signal;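 also: score merges feature fluorescence with signal-to-noise for each printed compound spot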
[10] = tested on: Human papillomavirus type 1a E7 protein (residues 1-88); assay: HPV1a E7 small-molecule binders, primary screen, biochemical, small-molecule microarray, residues 1-88, 635 nm (AID 1129); settings: small-molecule microarray binding, fluorescence 635 nm; higher = more signal
[11] = target: Focal adhesion kinase 1 (Homo sapiens) (UniProt Q05397); assay: PTK2 protein binding on printed compound slides – biochemical, small-molecule microarray, 635/667 nm fluorescence, BSA, DTT, primary screen (AID 1130); settings: 635 nm fluorescence, higher = more signal;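 also: composite of spot emission at 667 nm and signal to noise over triplicate slides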
[12] = tested on: Fibrinogen (Alexa647-labelled); assay: Alexa647-fibrinogen binding to printed small molecules – biochemical, small-molecule microarray, 635/667 nm fluorescence, artefact control for SMM control-protein annotation, profiling panel (AID 1131); settings: fibrinogen-A647 binding fluorescence, higher = more signal;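 also: z-score merges 667 nm fluorescence with per-spot signal-to-noise over triplicate slides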
[13] = target: Follistatin (Homo sapiens) (UniProt P19883); assay: FST protein binding to printed compounds – biochemical, small-molecule microarray, 635/667 nm fluorescence, primary screen (AID 1132); settings: 635 nm fluorescence, higher = more signal
[14] = target: Fibroblast growth factor 2 (Homo sapiens) (UniProt P09038); assay: basic fibroblast growth factor binding to printed compounds – biochemical, small-molecule microarray, 635/667 nm fluorescence, primary screen (AID 1133); settings: FGF2, fluorescence 635/667, higher = more signal
[15] = JC-1 mitochondrial potential readout, lung cancer cells – cell-based, A549, JC-1 fluorescence, basal, 24 h, 100 nL, profiling panel (AID 1138); settings: higher = more signal;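 also: A549 lung adenocarcinoma cells under basal conditions with no added stimulus; test concentration not given here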
Lefty1 = Lefty1 protein binding to printed compounds – biochemical, small-molecule microarray, 635/667 nm fluorescence, primary screen (AID 1139); settings: fluorescence 635/667, higher = more signal
[16] = tested on: wheat germ agglutinin (Triticum aestivum), Alexa647-labelled; assay: Alexa647-WGA lectin binding to printed small molecules – biochemical, small-molecule microarray, 635/667 nm fluorescence, artefact control for SMM control-protein annotation, profiling panel (AID 1140); settings: WGA-A647 binding, 635 nm fluorescence, higher = more signal;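 also: score merges 667 nm feature emission with signal to noise over triplicate slides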
[17] = target: Luciferin 4-monooxygenase (Photinus pyralis) (UniProt P08659); assay: inhibition of purified Photinus pyralis luciferase – biochemical, luminescence, purified enzyme, 2006 set, primary screen (AID 1141); settings: purified firefly luciferase, SteadyGlo luminescence, 30 min; higher = more signal, called active from +8 up or from −8 down;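 also: cell-free assay with purified firefly luciferase at 100 ng per well in PBS; test concentration not given here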
Sequence of Luciferin 4-monooxygenase (Photinus pyralis) (P08659 whole entry, looked up): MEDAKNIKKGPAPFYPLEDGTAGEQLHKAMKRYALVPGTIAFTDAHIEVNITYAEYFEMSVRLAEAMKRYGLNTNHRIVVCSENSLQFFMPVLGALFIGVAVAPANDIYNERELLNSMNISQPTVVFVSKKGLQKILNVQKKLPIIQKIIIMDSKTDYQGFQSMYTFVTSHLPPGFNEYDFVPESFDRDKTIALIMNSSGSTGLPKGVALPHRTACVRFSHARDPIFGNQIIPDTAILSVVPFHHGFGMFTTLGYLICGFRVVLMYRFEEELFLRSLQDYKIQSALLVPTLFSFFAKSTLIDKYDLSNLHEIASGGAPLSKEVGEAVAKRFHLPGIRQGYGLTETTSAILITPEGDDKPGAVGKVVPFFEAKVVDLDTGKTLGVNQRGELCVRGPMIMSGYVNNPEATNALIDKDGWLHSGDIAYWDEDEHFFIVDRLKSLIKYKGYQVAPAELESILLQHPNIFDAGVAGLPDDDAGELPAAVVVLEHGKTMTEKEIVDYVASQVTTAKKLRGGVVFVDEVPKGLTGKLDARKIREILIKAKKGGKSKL

Sequence of Concanavalin-A (Canavalia ensiformis) (P02866 whole entry, looked up): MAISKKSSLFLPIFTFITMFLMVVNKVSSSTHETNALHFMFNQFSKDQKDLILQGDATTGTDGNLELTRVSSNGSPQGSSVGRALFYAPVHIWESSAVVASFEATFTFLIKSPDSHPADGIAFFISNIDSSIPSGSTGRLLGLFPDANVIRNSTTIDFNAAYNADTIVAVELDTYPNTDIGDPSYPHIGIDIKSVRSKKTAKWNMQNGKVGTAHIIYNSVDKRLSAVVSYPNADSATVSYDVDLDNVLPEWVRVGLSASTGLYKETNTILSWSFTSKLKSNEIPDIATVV
Sequence of Focal adhesion kinase 1 (Homo sapiens) (Q05397 whole entry, looked up): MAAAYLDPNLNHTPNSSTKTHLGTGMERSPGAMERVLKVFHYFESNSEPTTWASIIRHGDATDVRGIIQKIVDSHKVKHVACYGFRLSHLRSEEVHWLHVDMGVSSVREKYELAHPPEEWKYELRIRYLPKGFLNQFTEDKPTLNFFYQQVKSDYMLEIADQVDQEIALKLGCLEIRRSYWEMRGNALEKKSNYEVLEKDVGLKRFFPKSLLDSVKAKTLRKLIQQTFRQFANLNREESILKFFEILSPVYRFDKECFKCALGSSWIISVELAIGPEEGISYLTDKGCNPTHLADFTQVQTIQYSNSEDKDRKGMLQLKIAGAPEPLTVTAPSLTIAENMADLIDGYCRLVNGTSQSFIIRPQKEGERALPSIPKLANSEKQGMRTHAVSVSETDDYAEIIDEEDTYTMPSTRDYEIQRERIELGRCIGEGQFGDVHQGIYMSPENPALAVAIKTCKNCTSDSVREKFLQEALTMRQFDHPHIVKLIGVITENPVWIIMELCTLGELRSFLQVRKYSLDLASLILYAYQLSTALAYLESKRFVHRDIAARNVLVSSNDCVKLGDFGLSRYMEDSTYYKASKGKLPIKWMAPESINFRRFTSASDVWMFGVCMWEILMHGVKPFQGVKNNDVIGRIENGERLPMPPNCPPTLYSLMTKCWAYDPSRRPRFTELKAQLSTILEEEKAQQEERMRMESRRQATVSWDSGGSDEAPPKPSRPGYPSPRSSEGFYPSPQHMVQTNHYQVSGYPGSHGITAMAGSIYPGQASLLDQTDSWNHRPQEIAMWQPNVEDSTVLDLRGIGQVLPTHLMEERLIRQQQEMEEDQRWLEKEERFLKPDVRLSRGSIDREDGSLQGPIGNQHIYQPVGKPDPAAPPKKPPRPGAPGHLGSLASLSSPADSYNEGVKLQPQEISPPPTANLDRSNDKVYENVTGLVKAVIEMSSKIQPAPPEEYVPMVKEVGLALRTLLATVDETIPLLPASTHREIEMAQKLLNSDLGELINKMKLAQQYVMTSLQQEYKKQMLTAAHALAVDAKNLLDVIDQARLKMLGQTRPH
Sequence of Fibroblast growth factor 2 (Homo sapiens) (P09038 whole entry, looked up): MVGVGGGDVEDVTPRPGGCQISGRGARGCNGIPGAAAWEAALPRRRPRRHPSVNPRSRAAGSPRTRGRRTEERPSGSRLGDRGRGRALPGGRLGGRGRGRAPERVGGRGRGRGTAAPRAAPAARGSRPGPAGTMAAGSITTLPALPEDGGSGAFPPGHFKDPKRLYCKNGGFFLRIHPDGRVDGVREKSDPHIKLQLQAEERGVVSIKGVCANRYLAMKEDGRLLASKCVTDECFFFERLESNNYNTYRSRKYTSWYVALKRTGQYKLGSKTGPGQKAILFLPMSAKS
Sequence of Follistatin (Homo sapiens) (P19883 whole entry, looked up): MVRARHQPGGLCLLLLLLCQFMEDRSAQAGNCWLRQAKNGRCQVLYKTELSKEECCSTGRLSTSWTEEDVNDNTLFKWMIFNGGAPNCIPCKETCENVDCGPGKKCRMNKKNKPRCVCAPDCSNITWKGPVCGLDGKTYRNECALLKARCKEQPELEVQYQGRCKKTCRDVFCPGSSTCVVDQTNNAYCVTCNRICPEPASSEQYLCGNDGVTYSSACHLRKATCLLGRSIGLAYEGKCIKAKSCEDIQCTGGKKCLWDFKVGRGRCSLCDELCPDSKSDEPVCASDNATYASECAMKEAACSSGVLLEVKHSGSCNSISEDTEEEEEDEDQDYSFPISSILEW
Sequence of Albumin (Bos taurus) (P02769 whole entry, looked up): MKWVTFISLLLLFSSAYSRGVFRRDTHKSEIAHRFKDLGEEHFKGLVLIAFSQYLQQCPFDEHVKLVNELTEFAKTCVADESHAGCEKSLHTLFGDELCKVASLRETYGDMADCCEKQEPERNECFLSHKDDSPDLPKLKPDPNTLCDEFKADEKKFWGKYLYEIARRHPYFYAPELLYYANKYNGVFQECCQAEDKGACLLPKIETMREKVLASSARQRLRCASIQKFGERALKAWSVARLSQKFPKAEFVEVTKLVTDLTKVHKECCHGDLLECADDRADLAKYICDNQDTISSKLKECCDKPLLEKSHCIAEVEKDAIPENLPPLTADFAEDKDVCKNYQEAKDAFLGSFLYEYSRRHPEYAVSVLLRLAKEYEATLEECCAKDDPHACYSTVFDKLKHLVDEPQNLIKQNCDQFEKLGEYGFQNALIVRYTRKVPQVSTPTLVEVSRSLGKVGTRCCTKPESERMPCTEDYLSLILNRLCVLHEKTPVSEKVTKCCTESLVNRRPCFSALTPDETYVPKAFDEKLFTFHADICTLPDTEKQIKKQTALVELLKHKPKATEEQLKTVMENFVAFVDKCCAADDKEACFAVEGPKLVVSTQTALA

Structure (SMILES) | composite z-score (Albumin (Bos taurus)) | composite Z-score [1] | composite z-score [2] | composite z-score [3] | composite z-score [4] | composite z-score [5] | composite z-score [6] | composite z-score (Sam68 (KHDRBS1)) | composite z-score [7] | composite z-score [8] | composite z-score [9] | composite z-score [10] | composite z-score [11] | composite z-score [12] | composite z-score [13] | composite z-score [14] | z-score [15] | composite z-score (Lefty1) | composite z-score [16] | z-score [17]
CC(c1ccccc1)C(O)C1C=CC2C(=O)N(C)C(=O)C2N1NC(=O)OC(C)(C)C (stereo not given) | 0.974 | 0.741 (inactive) | 0.148 | -0.0159 | 0.695 | 2.53 | 0.857 | 1.3 | -0.338 | 1.12 | 0.79 | 1.21 | 0.235 | 1.03 | 0.696 | 0.0621 | -0.422 | -0.271 | 0.939 | -0.934 (inactive)
COC(=O)[C@H](Cc1ccccc1)N[C@H](/C=C/C1CC1)[C@@H](O)Cc1ccccc1 | -0.115 | 0.448 (inactive) | 0.392 | -0.193 | -0.36 | 0.369 | -0.309 | -0.56 | -0.318 | -0.811 | -0.174 | -0.688 | -0.295 | -1.05 | 0.395 | 0.123 | -0.0444 | -0.0264 | 0.0999 | 0.723 (inactive)
COc1ccc(C(O)C2C=CC3C(=O)N(C)C(=O)C3N2N(c2ccccc2)c2ccccc2)c2ccccc12 (stereo not given) | -0.111 | 1.39 (inactive) | 0.237 | -0.0017 | 0.677 | -0.198 | 0.976 | -0.481 | 0.776 | 0.369 | 2.54 | -0.172 | -0.278 | 0.384 | 1.41 | 0.392 | 0.419 | 1.09 | 1.07 | -0.091 (inactive)
CC(=O)NCCCC[C@@H]1NC(=O)[C@H]2C[C@@H](C(=O)NCCCCCNC(=O)CS)[C@@H](c3ccc(O)cc3)N2C1=O | -0.16 | -0.249 (inactive) | -0.136 | -0.133 | 0.704 | 1.07 | -0.269 | 0.338 | -0.105 | 0.509 | 2.12 | -0.15 | 0.167 | -0.355 | 0.769 | 0.424 | 0.139 | -0.272 | -0.0796 | -2.56 (inactive)
O=C1C2C=CC(C(O)c3c(F)cccc3Cl)N(Nc3ccccc3F)C2C(=O)N1c1ccccc1 (stereo not given) | 0.913 | -0.145 (inactive) | 0.185 | -0.0216 | 0.691 | 1.67 | 0.497 | 1.21 | -0.534 | 0.972 | 0.236 | 1.23 | 0.631 | 0.926 | 1.09 | 0.793 | 0.353 | -0.199 | 0.702 | -0.059 (inactive)
COC(=O)[C@@]1(Cc2ccc(F)cc2)[C@H]2c3cc(C(=O)N(C)C)n(Cc4cc(C)n(C)n4)c3C[C@H]2CN1C(=O)c1ccccc1 | 1.03 | 0.467 (inactive) | 0.19 | 0.0552 | 0.806 | 3.08 | 0.738 | 1.31 | -0.141 | 1.01 | 2.76 | 1.2 | 0.646 | 0.795 | 0.577 | -0.237 | -0.013 | -0.574 | 0.537 | 0.272 (inactive)
O=C1C2C=CC(C(O)c3ccc4c(c3)OCO4)N(Nc3ccc([N+](=O)[O-])cc3)C2C(=O)N1c1ccccc1 (stereo not given) | 0.854 | -0.0054 (inactive) | 0.0225 | -0.104 | 0.699 | 1.15 | 0.345 | 0.597 | -0.0385 | 0.813 | 1.29 | 0.978 | -0.0123 | 0.293 | 0.225 | -0.0036 | -0.35 | 0.313 | 0.0897 | 0.382 (inactive)
O=C(NC1CC1)[C@@H]1c2ccccc2C(=O)N(C2Cc3ccccc3C2)[C@H]1c1ccc(CO)cc1 | 0.378 | -0.358 (inactive) | -0.0166 | 0.0386 | 0.608 | 1.41 | 0.237 | 1.24 | 0.847 | 0.918 | 2.65 | 1.18 | 0.167 | -0.677 | 1.29 | 0.988 | 1.64 | 0.294 | 0.0895 | 0.659 (inactive)
COC(=O)[C@@]1(Cc2ccccc2)[C@H]2c3cc(C(=O)N(C)C)n(Cc4ccc(OC)c(OC)c4)c3C[C@H]2CN1C(=O)c1ccccc1 | 0.864 | 0.0388 (inactive) | 0.775 | 0.318 | 0.467 | 3.07 | 0.463 | 1.29 | -0.78 | 0.829 | 1.81 | 1.27 | 0.561 | 1.01 | 0.385 | -0.588 | 0.134 | 0.0922 | 0.995 | 1.29 (inactive)
COCCOC(=O)N1C(=O)[C@@]2(c3cc(C#CC4(O)CCCCCC4)ccc31)[C@H](c1ccccc1OCCO)N1[C@H](c3ccccc3)[C@H](c3ccccc3)OC(=O)[C@H]1[C@@H]2C(=O)N1CCc2cc(OC)c(OC)cc2C1 | 0.223 | 0.758 (inactive) | 0.0039 | -0.0817 | 0.527 | 1.89 | 0.612 | 1.29 | -0.225 | 1.13 | 2.27 | 1.23 | 0.669 | 0.895 | 0.653 | 0.461 | -0.932 | 0.8 | 0.632 | -0.022 (inactive)
COc1cc2c(cc1OC)CN(C(=O)[C@H]1[C@@H]3C(=O)O[C@@H](c4ccccc4)[C@@H](c4ccccc4)N3[C@@H](c3ccccc3OCCO)[C@]13C(=O)Nc1ccc(C#CCCO)cc13)CC2 | 0.766 | 0.397 (inactive) | 0.0268 | -0.118 | 0.383 | 0.935 | -0.0376 | 1.33 | 0.579 | 1.11 | 1.1 | 1.2 | 0.612 | 0.871 | 1.18 | 1.65 | -0.486 | 1.13 | 0.524 | -0.255 (inactive)

— PubChem BioAssay
